Data taken from ChEMBL document CHEMBL3988442, “University of Dundee, Small-Polar-MMV Screening Library” (2021).
Screen size: about 48,000 compounds; about 13,000 (27%) showed an effect of 50% or more. The list shows a part of the results.

These compounds were tested on Wolbachia pipientis (assay: Anti-Wolbachia Cell-Based Screen). Settings: 5 µM.
Type: functional
Parameters: scale not given: in the data most compounds retested in dose-response had high values

| SMILES | Percent Effect |
| --- | --- |
| CC(C)(O)CCc1cccc(C(=O)NCc2cnn3cccnc23)c1 | 6.543% |
| Cc1nc(N)ncc1C(=O)N1CCCC(CCc2ccc(F)c(F)c2)C1 (stereo unspecified) | 95.78% |
| Cc1ccoc1C(=O)N(CCN(C)C)Cc1ccccn1 | -10.81% |
| COc1ccccc1CN1C[C@@H](F)[C@@H](OCc2nc3ncccc3[nH]2)C1 | -5.339% |
| Cc1cccc(-c2nc(CN(Cc3cccs3)CC3CCCO3)no2)c1 (stereo unspecified) | 0.4556% |
| CNc1cc2c(nn1)CCN(C(=O)c1cccc3c1OCCO3)C2 | 94.51% |
| CC(C)N1Cc2c(C(=O)N3CCN(C)CC3)nn(C)c2C1 | 107% |
| CC(C)(C)NC(=O)C1CSCN1S(=O)(=O)c1ccccc1S(C)(=O)=O (stereo unspecified) | 4.107% |
| COc1ccc(CN2CCC=C(C(C)NC(C)=O)C2)cc1 (stereo unspecified) | -15.58% |
| O=C(CCN1CCOC(CNc2cccnn2)C1)NC1CCCCC1 (stereo unspecified) | 89.48% |
| CNC(=O)c1ccc(CNC(=O)c2ccc(Cl)cc2F)cc1 | 6.561% |
| CCn1nc(C)c(NC(=O)c2cc(NC(=O)C3CC3)n(C)n2)c1C | -7.543% |
| COC(=O)C1CCN(C(=O)c2cc(Br)ccc2-n2cnnn2)CC1 | 122.5% |
| NC(=O)C1(CCCc2ccccn2)CCCN(Cc2ncc[nH]2)C1 (stereo unspecified) | 141.6% |
| CCCS(=O)(=O)NC1CCc2c(ccc(=O)n2CC2CC2)C1 (stereo unspecified) | -27.38% |
| O=C1Nc2ccccc2CN(CC2CCCC2)C12CCNC2 (stereo unspecified) | 101.1% |
| COc1nn(C)c2c1CCCN(C(=O)c1ccccc1)C2 | -3.094% |
| O=S(=O)(c1cccnc1)N1CCN(CCn2ccnc2)CC1 | 2.586% |
| CC(=O)N1CCCCC1c1nc2c(c(N3CCCCC3)n1)CN(C)CC2 (stereo unspecified) | -9.745% |
| Cc1ccc(F)c(OC2(C(=O)O)CCN(C(=O)c3ccco3)CC2)c1 | -23.64% |
| O=C(O)C(F)(F)F.O=C(c1ccncc1)N1CCOC2(COCCN(c3cncnc3)C2)C1 (stereo unspecified) | -8.943% |
| CN(Cc1ccc(-n2ccnc2)cc1)Cc1ncc[nH]1 | -4.002% |
| Cc1nc2cc(O)nn2c(C)c1CCC(=O)NCc1cc(Br)cs1 | 111.2% |
| CCN(CC)c1ncc2c(c1C(=O)O)CCN(C1CCOC1)C2.O=C(O)C(F)(F)F (stereo unspecified) | 12.85% |
| O=C(NCCc1cccs1)N1CCCC2(CCC(=O)N(C3CC3)C2)C1 (stereo unspecified) | -0.08952% |
| CS(=O)(=O)c1ccc(CNC[C@H]2COCc3nc4cccnc4n32)cc1 | -5.618% |

| SMILES | Percent Effect |
| --- | --- |
| COCCCNC(=O)Nc1cccc2ncccc12 | 3.143% |
| O=C(C1SCCc2ccccc21)N1CCC(O)CC1 (stereo unspecified) | -12.36% |
| NS(=O)(=O)c1cnc(NCC2(c3cccc(F)c3)CCOCC2)s1 | -14.69% |
| CC1(C)CNC(=O)c2nc(-c3nnc(-c4ccccc4)[nH]3)[nH]c2C1 | 3.309% |
| Cn1ncc(NC(=O)c2noc3c2CCCC3)c1C(=O)N1CCCCC1 | 98.83% |
| CC1CCN(S(=O)(=O)NCCCn2cncn2)CC1 | 4.517% |
| CN(C)CCNc1cc(-c2ncccn2)c2cc[nH]c2n1 | -0.2256% |
| c1cc(-c2noc(CN3CCn4c(nnc4C4CC4)C3)n2)co1 | -9.374% |
| COc1ccc2c(c1)CC(NCCCn1cc(C)cn1)CC2 (stereo unspecified) | 28.69% |
| CC(=O)N(CCc1ccccc1)CC(=O)NC(C)(C)C#N | -33.05% |
| CN(Cc1ccc2nonc2c1)C(=O)c1ccc(C2CCCO2)s1 (stereo unspecified) | -9.176% |
| CC(C)C1=NOC(c2nc(Cc3ccccc3)no2)C1 (stereo unspecified) | -12.61% |
| Cn1cccc1-c1cc(C(=O)N2CC(c3cccnc3)C2)[nH]n1 | -4.055% |
| CCc1cnc(N2CC[C@H]3[C@@H]2CCC(=O)N3c2ccccc2)nc1.O=C(O)C(F)(F)F | 97.82% |
| CCC1CCN(CCn2cnc3c(C)csc3c2=O)CC1 | -5.154% |
| NC(=O)c1ccc(OCCC(=O)NC2CCc3c(F)cccc32)cc1 (stereo unspecified) | 19.22% |
| Cc1nc(CCNC(=O)C2CC(=O)N(C(C)(C)C)C2)sc1C (stereo unspecified) | 2.949% |
| O=C(CSCC1CC1)N1CCCN(c2ccc(F)cc2)CC1 | 101.8% |
| CCN(CC1CCOC1)S(=O)(=O)Cc1cc(Cl)ccc1OC (stereo unspecified) | -20.98% |
| Cn1cc(C[C@H]2[C@@H](OCC3CC3)CCN2C(=O)c2ccc[nH]2)cn1 | -34.09% |
| CCOc1ncnc2c1CCN(c1cc(C(F)(F)F)ncn1)CC2 | 1.194% |
| CCCC(=O)N1C[C@@H]2CCN(c3cnccn3)C[C@@H]2C1.O=C(O)C(F)(F)F | 107.8% |
| COc1cc(-c2nccn2C(C)CCn2cccn2)cc2c1OCO2 (stereo unspecified) | -13.68% |
| CC(NCc1cccc(S(=O)(=O)N(C)C)c1)c1ccccn1 (stereo unspecified) | -1.385% |
| CC(C)NC(=O)N1C[C@H]2C[C@H](C(=O)N3CCCC3)[C@@H](C1)O2 | -51.72% |
| COc1ccc(-c2nc(CC(=O)N(C)CCC#N)cs2)cc1OC | -11.11% |

| SMILES | Percent Effect |
| --- | --- |
| N#Cc1cccnc1N1CCCN(C(=O)CCn2cncn2)CC1 | 103.6% |
| COc1cc(C(C)=O)ccc1OCC(=O)N(C)Cc1cnn(C)c1 | -3.043% |
| Cc1cnc(CN(C)C2CCN(CCc3ccccn3)CC2)cn1 | 10.61% |
| CC(C)N1CCCC(Cc2cncc(Br)c2)CC1 (stereo unspecified) | 135.8% |
| NC(=O)NCC1CCCCN1C(=O)c1cccc(C(F)(F)F)c1 (stereo unspecified) | 3.602% |
| CC(C)c1ncc2c(n1)CN(Cc1nc(Cc3ccccc3)no1)CC2 | -0.3417% |
| CC(Nc1ccc(CCN2CCOCC2)cc1)C(=O)N(C)CCC#N (stereo unspecified) | 7.396% |
| NC(=O)[C@@H]1CN2CCN(C(=O)C3CC3)C[C@@H]2[C@H]1c1ccccc1 | 100.9% |
| CCOC(=O)c1c(NC(=O)C2CCN(C(C)=O)CC2)sc(C)c1CC | 114.1% |
| COC(=O)c1cccc(C(=O)N2CCCC(n3cncn3)C2)c1 (stereo unspecified) | 108.5% |
| O=C1CC(NCc2cnc(-c3cccs3)nc2)CN1c1ccccc1 (stereo unspecified) | 9.928% |
| Cc1c(C(=O)NCCC(=O)N2CCCC2)cccc1-c1ccccn1 | 102.1% |
| CCN(CC)C(=O)Nc1cc2c(cc1SC)OCCO2 | 7.32% |
| O=C(CN1C(=O)CCC1=O)N1CCC(S(=O)(=O)Cc2ccco2)CC1 | 3.229% |
| CCOCCOc1ccccc1C(=O)N1CCCC(c2ncc[nH]2)C1 (stereo unspecified) | -24.68% |
| CCNC(=O)N1CCC2(CC1)CCn1c(-c3cccc(OC)c3)cnc12 | -4.783% |
| CCc1[nH]c2c(CNC(=O)C3CCS(=O)(=O)CC3)cc(C)cc2c1C | -6.161% |
| CN1CCc2c(c(COc3cncnc3)nn2CC2CC2)C1.O=C(O)C(F)(F)F | -14.06% |
| N#Cc1cc(S(N)(=O)=O)ccc1NC1CCc2ccc(F)cc21 (stereo unspecified) | -1.199% |
| O=c1[nH]c(CCN2CCN(CC(F)(F)F)CC2)nc2ccccc12 | -18.37% |
| CCNC(=O)[C@@H]1C[C@@H](N)CN1Cc1ccc2cccc(Cl)c2n1 | -2.31% |
| CN1CCN(c2ncnc3c2c(C(=O)NC2CC2)c2ccccn23)CC1 | -8.273% |
| CNC(=O)[C@H]1C[C@@H]2CN(C(=O)c3ccccn3)C[C@@H]2N1S(C)(=O)=O.O=C(O)C(F)(F)F | 96.47% |
| COc1cccc(CNC(=O)CCOc2ccccc2C)c1 | 9.384% |
| CC(C)C(NC(=O)c1ccc(Cl)cc1Cl)C(=O)Nc1ccn(C)n1 (stereo unspecified) | -7.418% |
| Cc1ccccc1CN(C)C(=O)Cn1nc(-c2ccc(F)cc2)oc1=O | -30.13% |

| SMILES | Percent Effect |
| --- | --- |
| Cc1nc(C)n(C2CCCN(C(=O)c3ccc(NC4CC4)nc3)C2)n1 (stereo unspecified) | 0.453% |
| COC(=O)c1ccc(S(=O)(=O)NCC(C)(O)c2cccs2)cc1 (stereo unspecified) | -7.069% |
| CCc1nncn1CCNC(=O)N1CCN(Cc2ccccc2)CC1 | 122% |
| CN(C)CC1COCCN1C(=O)C1(c2cccs2)CCCC1.O=CO (stereo unspecified) | -9.313% |
| CN(C)C(=O)N1CCC2(CC1)CNc1ccc(F)cc12.Cl | -3.877% |
| CNC(=O)CN1CCC(c2cc(OC)cc(OC)c2)C1 (stereo unspecified) | 8.564% |
| Cn1cc(CN(C(=O)c2ccc(O)c(Cl)c2)C2CC2)cn1 | 100.3% |
| FC(F)(F)c1nc(NC2CCCCC2)c2ccccc2n1 | 111.5% |
| CCC(O)CN(c1ccccc1)S(=O)(=O)c1cnc(C)s1 (stereo unspecified) | -3.963% |
| COc1cccc(S(=O)(=O)N2CCn3cnc(COCC4CC4)c3C2)c1 | -6.989% |
| Cc1cc(N2CCC(Cc3cccnc3)CC2)ncn1 | 156% |
| Cc1ccc(C2NC(=O)c3cc(C(C)C)sc3N2)cc1 (stereo unspecified) | 93.7% |
| N#Cc1ccc(N2CCC(c3nc(C(F)(F)F)c[nH]3)CC2)nc1 | -13.67% |
| CCC(CO)N(Cc1ccco1)C(=O)c1sccc1NC(C)=O (stereo unspecified) | 21.44% |
| CS(=O)(=O)NCCC(=O)NC1(c2ccc(F)cc2)CCCC1 | -19.35% |
| CCc1cc(N2C[C@H](C3CC3)[C@@H](N)C2)nc(N2CCOCC2)n1 | -5.197% |
| Cc1noc(C)c1CNC(=O)N1CCC(C(O)c2ccccc2)CC1 (stereo unspecified) | -2.263% |
| CN(Cc1noc(C2CC2)n1)CC1CCN(CCO)CC1 | 15.04% |
| O=C(NCC1CC1)c1cc(Cl)c2c(c1)OCCCO2 | -14.68% |
| COc1ccc(CC(=O)N2CCCC2Cn2cccn2)cc1F (stereo unspecified) | 2.407% |
| CC(C(=O)N1CCc2sccc2C1)N1CCC(N2CCCC2)CC1 (stereo unspecified) | -24.52% |
| O=C(O)C(F)(F)F.O=C(c1ccc[nH]1)N1CCO[C@]2(CCC[C@@H]2COc2cccnc2)C1 | -3.807% |
| COc1ccnc(N2CCC3(CCCN(C(C)C)C3=O)C2)n1 (stereo unspecified) | 10.66% |
